Source: PubChem BioAssay (NCATS)
Records with an inconclusive call do not appear. Activity calls are given as the source filed them. Unless noted, calls come from the whole dose curve; as a rule, active = well fitted curve in the direction sought with a large enough effect; inconclusive = small, poorly fitted or top-dose-only effect, or another doubt; inactive = no such curve, though single readings can be large; an effect the other way counts as inactive or inconclusive.

Legend:
[1] = target: Estrogen receptor (Homo sapiens) (UniProt P03372); experiment: qHTS assay for small molecule antagonists of estrogen receptor alpha signaling (AID 588513; active = well fitted curve in the direction sought with a large enough effect in the signal ratio, with a control signal flat, not every such curve was filed as active; the % refers to the signal ratio; note: % is set by controls: 0 for no effect and ±100 for the full control effect)
Chain of Estrogen receptor (Homo sapiens) (P03372 whole entry, looked up): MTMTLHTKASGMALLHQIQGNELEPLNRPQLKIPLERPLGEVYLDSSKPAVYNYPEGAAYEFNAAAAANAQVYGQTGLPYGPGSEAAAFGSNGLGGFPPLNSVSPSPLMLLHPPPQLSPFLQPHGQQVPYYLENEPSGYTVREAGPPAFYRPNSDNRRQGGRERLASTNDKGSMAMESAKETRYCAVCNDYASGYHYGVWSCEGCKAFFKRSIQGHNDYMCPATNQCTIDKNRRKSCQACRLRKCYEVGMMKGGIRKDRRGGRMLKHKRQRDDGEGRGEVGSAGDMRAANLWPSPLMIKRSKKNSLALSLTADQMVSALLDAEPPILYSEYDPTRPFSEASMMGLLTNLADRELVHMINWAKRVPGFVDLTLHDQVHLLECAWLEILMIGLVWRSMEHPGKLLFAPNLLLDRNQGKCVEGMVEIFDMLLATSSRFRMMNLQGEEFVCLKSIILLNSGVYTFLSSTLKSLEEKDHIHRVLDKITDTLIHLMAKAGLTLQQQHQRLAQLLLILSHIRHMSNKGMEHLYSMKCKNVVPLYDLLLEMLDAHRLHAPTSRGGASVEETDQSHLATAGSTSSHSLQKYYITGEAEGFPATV
Summary of the method: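 Beta-lactamase reporter, antagonist mode, HEK 293 GripTite cells; 0.5nM E2 stimulus, 18 h, 37 C; CCF4 dye 2 h RT; fluorescence. IC50 and efficacy from Hill fits, normalized to E2 and DMSO.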

[2] = target: Estrogen receptor (Homo sapiens) (UniProt P03372); experiment: qHTS assay for small molecule agonists of estrogen receptor alpha signaling (AID 588514; calls by dose curve;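 note: 0% = vehicle only and 100% = reference agonist; nearly all actives have a fitted effect of over 70% in size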)
Summary of the method: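 ER-alpha-UAS-bla GripTite HEK 293 cells in medium with 2% charcoal/dextran-treated FBS were treated with compound titrations at 37 C for 18 hrs; beta-lactamase reporter read by CCF4 fluorescence after 2 hrs at RT.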

[3] = target: Glucocorticoid receptor (Homo sapiens) (UniProt P04150); experiment: qHTS assay for small molecule antagonists of glucocorticoid receptor signaling (AID 588533; active = well fitted inhibition curve with a large enough effect in the signal ratio, with a control signal flat, not every such curve was filed as active; the % refers to the signal ratio;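 note: cells stimulated with 2 nM dexamethasone as agonist; % is set by controls: 0 for no effect and ±100 for the full control effect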)
Chain of Glucocorticoid receptor (Homo sapiens) (P04150 whole entry, looked up): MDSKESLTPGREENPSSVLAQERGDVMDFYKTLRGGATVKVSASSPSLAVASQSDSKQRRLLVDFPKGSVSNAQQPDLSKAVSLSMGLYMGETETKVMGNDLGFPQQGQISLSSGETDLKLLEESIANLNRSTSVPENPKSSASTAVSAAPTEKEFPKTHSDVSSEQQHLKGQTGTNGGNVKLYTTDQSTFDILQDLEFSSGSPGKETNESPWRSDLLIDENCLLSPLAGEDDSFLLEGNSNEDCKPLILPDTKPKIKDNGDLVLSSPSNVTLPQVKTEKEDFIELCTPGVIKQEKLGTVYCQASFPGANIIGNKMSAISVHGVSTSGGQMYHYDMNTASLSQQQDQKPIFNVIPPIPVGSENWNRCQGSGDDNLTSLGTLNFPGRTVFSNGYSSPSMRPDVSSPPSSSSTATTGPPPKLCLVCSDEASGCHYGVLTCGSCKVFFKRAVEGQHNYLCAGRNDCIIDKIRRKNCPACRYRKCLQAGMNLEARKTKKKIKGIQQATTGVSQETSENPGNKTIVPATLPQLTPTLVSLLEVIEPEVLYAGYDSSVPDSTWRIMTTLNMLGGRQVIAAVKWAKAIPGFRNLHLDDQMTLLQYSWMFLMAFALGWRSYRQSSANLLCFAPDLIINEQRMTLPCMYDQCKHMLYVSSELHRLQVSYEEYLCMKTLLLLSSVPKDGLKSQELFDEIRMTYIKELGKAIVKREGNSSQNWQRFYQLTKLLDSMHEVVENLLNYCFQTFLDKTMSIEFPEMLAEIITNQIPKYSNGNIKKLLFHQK
Summary of the method: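 Antagonist-mode qHTS: compound titrations added to GRE-bla HeLa cells, then dexamethasone 2 nM final; 18 h, 37 C. CCF4 FRET fluorescence normalized to dexamethasone and DMSO; IC50 from Hill fit.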

[4] = qHTS assay for small molecule antagonists of peroxisome proliferator-activated receptor delta signaling (AID 588535; active = well fitted inhibition curve with a large enough effect in the signal ratio, with a control signal flat, not every such curve was filed as active; the % refers to the signal ratio;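 for max response: cells co-treated with a PPAR-delta agonist as stimulator during compound exposure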); conditions: HEK293T PPARd-UAS-bla, beta-lactamase FRET ratio, 18 h; 460 nm channel
Summary of the method: (§1)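 GeneBLAzer PPAR-delta-UAS-bla HEK293T cells in medium with 2% charcoal/dextran FBS were preincubated 5 hrs at 37 C, then given compounds, incubated 18 hrs at 37 C, and read by CCF4 beta-lactamase fluorescence; IC50 from Hill fits.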

[5] = target: Peroxisome proliferator-activated receptor delta (Homo sapiens) (UniProt Q03181); experiment: as above
Chain of Peroxisome proliferator-activated receptor delta (Homo sapiens) (Q03181 whole entry, looked up): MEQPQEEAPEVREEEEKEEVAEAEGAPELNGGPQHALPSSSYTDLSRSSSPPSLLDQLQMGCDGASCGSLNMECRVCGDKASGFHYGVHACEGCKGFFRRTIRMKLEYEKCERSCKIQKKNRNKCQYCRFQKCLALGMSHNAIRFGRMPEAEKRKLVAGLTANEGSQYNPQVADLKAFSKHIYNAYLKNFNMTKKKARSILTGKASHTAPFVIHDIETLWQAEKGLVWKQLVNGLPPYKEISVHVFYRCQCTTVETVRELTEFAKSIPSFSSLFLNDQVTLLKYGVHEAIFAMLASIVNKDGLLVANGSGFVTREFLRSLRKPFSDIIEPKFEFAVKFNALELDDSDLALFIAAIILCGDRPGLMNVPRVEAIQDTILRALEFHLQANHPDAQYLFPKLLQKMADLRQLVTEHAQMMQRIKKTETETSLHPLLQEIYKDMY
Summary of the method: as §1

[6] = qHTS assay for small molecule agonists of retinoid X receptor alpha signaling (AID 588544; calls by dose curve;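 for activation: 0% = DMSO basal wells and 100% = reference agonist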); conditions: HEK293T RXRa-UAS-bla, beta-lactamase reporter, 18 h; 530 nm emission
[7] = target: Retinoic acid receptor RXR-alpha (Homo sapiens) (UniProt P19793); experiment: as above
Chain of Retinoic acid receptor RXR-alpha (Homo sapiens) (P19793 whole entry, looked up): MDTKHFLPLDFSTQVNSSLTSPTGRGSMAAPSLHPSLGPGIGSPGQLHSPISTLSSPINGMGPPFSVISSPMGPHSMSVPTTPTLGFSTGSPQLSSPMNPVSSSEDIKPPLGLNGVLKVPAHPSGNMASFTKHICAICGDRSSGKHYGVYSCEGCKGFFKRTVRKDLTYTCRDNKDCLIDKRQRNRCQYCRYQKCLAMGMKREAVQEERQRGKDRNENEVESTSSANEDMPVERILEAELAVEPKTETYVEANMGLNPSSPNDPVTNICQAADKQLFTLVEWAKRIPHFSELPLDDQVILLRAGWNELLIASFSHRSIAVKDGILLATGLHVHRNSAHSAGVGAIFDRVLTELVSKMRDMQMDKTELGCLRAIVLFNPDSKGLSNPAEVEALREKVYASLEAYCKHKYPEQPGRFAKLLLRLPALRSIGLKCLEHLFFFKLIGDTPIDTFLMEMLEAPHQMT

[8] = target: Thyroid hormone receptor beta (Homo sapiens) (UniProt P10828); experiment: qHTS assay for small molecule agonists of thyroid hormone receptor beta signaling (AID 588545; calls by dose curve;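 note: 0% = DMSO only and 100% = 10 nM T3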)
Chain of Thyroid hormone receptor beta (Homo sapiens) (P10828 whole entry, looked up): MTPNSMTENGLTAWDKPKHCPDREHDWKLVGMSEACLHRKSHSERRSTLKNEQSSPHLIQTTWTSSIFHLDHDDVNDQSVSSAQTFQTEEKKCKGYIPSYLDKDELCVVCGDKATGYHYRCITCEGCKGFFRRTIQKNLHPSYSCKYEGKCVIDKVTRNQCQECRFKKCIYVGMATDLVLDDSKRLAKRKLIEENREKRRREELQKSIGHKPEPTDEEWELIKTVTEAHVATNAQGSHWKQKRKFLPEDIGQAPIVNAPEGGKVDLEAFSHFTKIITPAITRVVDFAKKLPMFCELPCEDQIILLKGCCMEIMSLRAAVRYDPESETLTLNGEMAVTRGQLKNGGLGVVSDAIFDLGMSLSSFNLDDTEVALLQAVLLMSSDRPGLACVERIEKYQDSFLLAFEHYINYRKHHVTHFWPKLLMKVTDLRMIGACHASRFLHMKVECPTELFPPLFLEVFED
Summary of the method: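 Stimulation of a TR-driven beta-lactamase reporter was quantified in GripTite HEK 293 cells. Compound series ran for 18 hrs; curves were normalized to T3 and DMSO controls and fitted to yield EC50.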

[9] = qHTS assay for small molecule antagonists of retinoid X receptor alpha signaling (AID 588546; active = well fitted inhibition curve with a large enough effect in the signal ratio, with a control signal flat, not every such curve was filed as active; the % refers to the signal ratio;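 note: cells stimulated with 9-cis-retinoic acid as agonist; % is set by controls: 0 for no effect and ±100 for the full control effect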); conditions: HEK293T RXRa-UAS-bla, beta-lactamase ratio, antagonist mode; measured here: W530 green channel, cytotoxicity proxy
Summary of the method: (§2)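 Beta-lactamase reporter inhibition, read as CCF4 fluorescence ratio (ex 405, em 460/530 nm) after 2 h at RT. HEK293T UAS-bla cells, 2500/well, were stimulated with 9-cis-RA at 500 or 100 nM final alongside test compound for 18 h at 37 C.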

[10] = target: Retinoic acid receptor RXR-alpha (Homo sapiens) (UniProt P19793); experiment: as above; conditions: HEK293T RXRa-UAS-bla, beta-lactamase ratio, antagonist mode
Summary of the method: as §2

[11] = qHTS assay for small molecule activators of the nuclear factor-kappa B (NF-kB) signaling pathway (AID 651749; active = well fitted activation curve with a large enough effect in the signal ratio; the % refers to the signal ratio; note: series mostly up to about 77 µM; % of control where 0% means no effect); conditions: NF-kB-bla ME-180 cells, beta-lactamase FRET ratio, 16 h; activation: stronger effect = higher value
Summary of the method: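 ME-180 cells stably carrying a beta-lactamase reporter under an NF-kB response element were exposed to compound or DMSO vehicle for 16 hr at 37C, 5% CO2. Pathway activation was read by FRET, since reporter expression disrupts FRET.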

[12] = qHTS assay for environmental chemicals that activate the Aryl hydrocarbon Receptor (AhR) signaling pathway (AID 651777); conditions: 1A2-DRE human hepatoma cells, luciferase, 24 h; activation: stronger effect = higher value; note: % of control where 0% means no effect; nearly all actives have a fitted effect of over 15% in size
Summary of the method: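 Following a 24 hr incubation with test chemicals at 37 C and 5% CO2, 1A2-DRE human hepatoma cells received One-Glo reagent; after 30 min at room temperature, luciferase output reflected CYP1A2 induction via AhR.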

[13] = target: Peroxisome proliferator-activated receptor alpha (Homo sapiens) (UniProt Q07869); experiment: qHTS assay for small molecule agonists of the peroxisome proliferator-activated receptor alpha (PPARalpha) signaling pathway (AID 651778); conditions: PathHunter PPARalpha complementation, chemiluminescence, 6 h; max response: stronger effect = higher value; note: % of control where 0% means no effect
Chain of Peroxisome proliferator-activated receptor alpha (Homo sapiens) (Q07869 whole entry, looked up): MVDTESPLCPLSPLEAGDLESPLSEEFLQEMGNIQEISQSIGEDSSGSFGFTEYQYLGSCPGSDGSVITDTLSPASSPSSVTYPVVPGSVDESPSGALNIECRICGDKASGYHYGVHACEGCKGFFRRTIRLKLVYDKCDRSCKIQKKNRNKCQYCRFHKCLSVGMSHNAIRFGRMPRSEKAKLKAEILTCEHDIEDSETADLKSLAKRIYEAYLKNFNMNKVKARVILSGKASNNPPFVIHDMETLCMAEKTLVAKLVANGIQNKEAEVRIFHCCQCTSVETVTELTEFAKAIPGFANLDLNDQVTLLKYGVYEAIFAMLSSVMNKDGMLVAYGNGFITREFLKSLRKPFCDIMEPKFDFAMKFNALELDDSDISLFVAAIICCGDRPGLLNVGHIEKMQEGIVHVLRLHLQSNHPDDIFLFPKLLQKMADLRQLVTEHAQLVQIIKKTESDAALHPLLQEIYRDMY
Summary of the method: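 Cells plated at 2,000/well and held overnight at 37 C, 5% CO2, then compound added by pin tool for 6 hr; after PathHunter detection reagent and 60 min at room temperature, chemiluminescence from enzyme complementation was read.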

[14] = qHTS assay for small molecule agonists of the antioxidant response element (ARE) signaling pathway measured by Nrf2-dependant transcriptional activity - cell viability counter screen (AID 720653; active = well fitted curve in the direction sought with a large enough effect in the repeat runs; an effect the other way counts as inactive or inconclusive; note: % is set by controls: 0 for no effect and ±100 for the full control effect); conditions: ARE-bla HepG2 viability, CellTiter-Glo ATP luminescence, 16 h; max response: stronger effect = lower value
Summary of the method: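 ARE-bla HepG2 cells (2,000/well) rested 5 hrs at 37C/5% CO2, then exposed to compounds in DMSO for 16 hrs. Viability was read in the same wells as intracellular ATP by luminescence, 30 min at room temperature after reagent addition.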

[15] = qHTS assay for cell viability of HEK293 cells (AID 743288); conditions: ATP luminescence (CellTiter-Glo), 18 h; max response: stronger effect = lower value; note: % is set by controls: 0 for no effect and ±100 for the full control effect; nearly all actives have a fitted effect of over 50% in size
Summary of the method: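 Environmental chemicals tested in qHTS format against parental HEK293 cells; 18 h treatment, 37 C; read-out ATP luminescence (CellTiter-Glo), 30 min RT development.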

[16] = target: Nuclear receptor subfamily 1 group I member 2 (Rattus norvegicus) (UniProt Q9R1A7); experiment: qHTS assay for small molecule activators of the rat pregnane X receptor (rPXR) signaling pathway (AID 651751; call rule not given here; note: 0% is about no effect); conditions: rPXR reporter cells, luciferase (One-Glo), 24 h
Chain of Nuclear receptor subfamily 1 group I member 2 (Rattus norvegicus) (Q9R1A7 whole entry, looked up): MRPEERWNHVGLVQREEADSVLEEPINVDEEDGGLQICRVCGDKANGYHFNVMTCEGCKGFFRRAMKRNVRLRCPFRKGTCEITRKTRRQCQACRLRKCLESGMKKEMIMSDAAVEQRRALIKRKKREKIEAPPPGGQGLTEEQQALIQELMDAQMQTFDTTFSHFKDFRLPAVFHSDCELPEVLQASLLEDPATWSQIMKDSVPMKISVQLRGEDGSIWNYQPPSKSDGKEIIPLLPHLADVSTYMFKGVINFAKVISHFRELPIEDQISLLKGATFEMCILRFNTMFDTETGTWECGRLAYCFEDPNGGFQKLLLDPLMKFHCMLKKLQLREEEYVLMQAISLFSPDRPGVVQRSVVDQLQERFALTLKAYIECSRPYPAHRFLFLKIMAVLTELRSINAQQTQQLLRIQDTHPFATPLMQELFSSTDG

[17] = qHTS assay for small molecule agonists of the antioxidant response element (ARE) signaling pathway measured by Nrf2-dependant transcriptional activity (AID 720636; active = well fitted curve in the direction sought with a large enough effect in the repeat runs; an effect the other way counts as inactive or inconclusive;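 note: HepG2 cells with an ARE-driven luciferase reporter; % of control where 0% means no effect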)
Summary of the method: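 ONE-Glo luminescence, read 30 min after reagent addition at room temperature, reflected ARE reporter activity in HepG2 cells that had been incubated with compound for 16 hr at 37 C in 1% dialyzed FBS.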

[18] = qHTS assay for cell viability of the p53RE-bla HCT-116 cell line (AID 743292); note: % is set by controls: 0 for no effect and ±100 for the full control effect; nearly all actives have a fitted effect of over 55% in size
Summary of the method: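 After plating at 4,000 cells per well and a 5 h rest at 37 C, HCT-116 cells carrying p53RE-bla received test chemicals in DMSO. Sixteen hours later at 37 C, CellTiter-Glo was added and luminescence recorded following 30 min at room temperature.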

[19] = qHTS assay for small molecule activators of the human pregnane X receptor (PXR) signaling pathway (AID 720659; call rule not given here; note: 0% is about no effect)
[20] = target: Peroxisome proliferator-activated receptor gamma (Homo sapiens) (UniProt P37231); experiment: qHTS assay for small molecule agonists of peroxisome proliferator-activated receptor gamma signaling (AID 588536; active = well fitted curve in the direction sought with a large enough effect in the signal ratio, with a control signal flat, not every such curve was filed as active; the % refers to the signal ratio;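 note: 0% = DMSO basal wells and 100% = rosiglitazone at 2 µM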)
Chain of Peroxisome proliferator-activated receptor gamma (Homo sapiens) (P37231 whole entry, looked up): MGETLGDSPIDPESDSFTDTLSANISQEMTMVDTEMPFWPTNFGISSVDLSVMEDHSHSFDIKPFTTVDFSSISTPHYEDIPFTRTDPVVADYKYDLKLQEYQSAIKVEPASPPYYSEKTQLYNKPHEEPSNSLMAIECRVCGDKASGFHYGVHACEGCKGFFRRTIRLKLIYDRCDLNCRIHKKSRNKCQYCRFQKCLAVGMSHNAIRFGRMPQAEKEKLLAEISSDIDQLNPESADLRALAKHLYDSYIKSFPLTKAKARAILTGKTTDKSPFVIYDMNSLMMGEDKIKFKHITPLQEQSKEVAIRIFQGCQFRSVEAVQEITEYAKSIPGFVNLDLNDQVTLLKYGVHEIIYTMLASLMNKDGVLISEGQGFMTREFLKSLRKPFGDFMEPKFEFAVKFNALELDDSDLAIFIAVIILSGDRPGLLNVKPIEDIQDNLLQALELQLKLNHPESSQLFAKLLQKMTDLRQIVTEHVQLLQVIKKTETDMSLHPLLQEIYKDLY
Summary of the method: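 Ratiometric blue/green fluorescence (405 nm excitation; 460 and 530 nm emission) from CCF4-loaded HEK293 reporter cells serves as signal. Exposure to test compounds lasts 16 h at 37 C in medium containing 1% charcoal/dextran-treated serum.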

Cc1ccc(C(=O)c2ccccc2)cc1
9.26%: max response [9]
inactive: Potency [1] | Potency [2] | Potency [3] | Potency [5] | Potency [7] | Potency [8] | max response [10] -15.9% | activation [11] 0.979% | activation [12] -0.234% | max response [13] -3.56% | max response [14] -0.957% | max response [15] -2.28% | max response [16] 3.11%
-13.1%: max response [4]
0.662%: max response [6]

CCCCOC(=O)/C=C\C(=O)OCCCC
inactive: Potency [1] | Potency [2] | Potency [3] | Potency [7] | Potency [8] | max response [10] 8.44% | activation [11] 0.89% | activation [12] 0.228% | max response [13] -0.617% | Potency [17] | max response [15] -1.23% | Potency [18] | max response [16] 0.138% | outcome [19]
-15%: max response [6]
-0.0728%: max response [9]

c1ccc(OCCOc2ccccc2)cc1
9.85%: max response [4]
-12.8%: max response [9]
inactive: Potency [1] | Potency [2] | Potency [3] | Potency [5] | outcome [20] | Potency [8] | max response [10] -10.1% | activation [11] -1.28% | activation [12] 8.39% | max response [13] 0.31% | max response [14] -8.94% | max response [15] -4.78% | Potency [18]

CC1(C)C(=O)N(Cl)C(=O)N1Cl
-24.2%: max response [6]
1.31%: max response [9]
inactive: Potency [1] | Potency [2] | Potency [3] | outcome [20] | Potency [7] | Potency [8] | max response [10] -12.2% | activation [12] 0.743% | max response [13] -0.353% | Potency [17] | max response [14] -14.6% | max response [15] -4.37% | Potency [18] | max response [16] -0.522% | outcome [19]

O=C(OCCOCCOC(=O)c1ccccc1)c1ccccc1
inactive: Potency [1] | Potency [2] | Potency [5] | outcome [20] | Potency [7] | Potency [8] | max response [10] 4.89% | activation [11] 0.298% | activation [12] 1.92% | max response [13] -0.375% | Potency [17] | max response [14] -6.77% | max response [15] -9.08% | Potency [18] | max response [16] 2.6% | outcome [19]
-7.11%: max response [9]
59.9%: max response [4]
-16.7%: max response [6]

Nc1nc(N)nc(-c2ccccc2)n1
20.7%: max response [4]
inactive: Potency [1] | Potency [2] | Potency [3] | Potency [5] | outcome [20] | Potency [7] | Potency [8] | max response [10] -4.65% | activation [11] 0.267% | activation [12] 5.62% | max response [13] 0.149% | max response [14] -8.33% | max response [15] -4.29% | Potency [18] | max response [16] 2.49% | outcome [19]
-9.5%: max response [6]
-13.3%: max response [9]

CC(=O)OC(C)(C)C1CC=C(C)CC1 (stereo not drawn)
-19.2%: max response [9]
inactive: Potency [1] | Potency [2] | Potency [5] | Potency [7] | Potency [8] | max response [10] -1.89% | activation [12] -2.57% | Potency [17] | max response [15] -11.3% | Potency [18] | max response [16] -1.76% | outcome [19]
-21.5%: max response [4]
-9.79%: max response [6]

O=S(=O)(O)c1ccc(N=Nc2c(O)ccc3cc(S(=O)(=O)O)ccc23)cc1
inactive: Potency [1] | Potency [2] | Potency [5] | Potency [7] | Potency [8] | max response [10] -6.14% | activation [11] -0.945% | activation [12] -1.77% | max response [13] -7.14% | Potency [17] | max response [15] -13.8% | Potency [18] | max response [16] -7.92% | outcome [19]
-15.1%: max response [9]
-5.34%: max response [4]
-4.64%: max response [6]

Fc1ccc(Br)cc1
4.76%: max response [6]
-8.4%: max response [9]
inactive: Potency [1] | Potency [2] | Potency [3] | Potency [7] | Potency [8] | max response [10] 4.33% | activation [11] 1.17% | activation [12] 2.85% | max response [13] -2.75% | Potency [17] | max response [14] -9.66% | max response [15] -0.046% | Potency [18] | max response [16] -1.72% | outcome [19]

C/C(=C\C(C)CC(C)CC(C)C)C1CC(=O)OC1=O (stereo not drawn)
-6.65%: max response [9]
7.08%: max response [6]
29.8%: max response [4]
inactive: Potency [1] | Potency [2] | Potency [5] | outcome [20] | Potency [7] | Potency [8] | max response [10] 4.94% | activation [11] -0.74% | activation [12] 1.33% | max response [13] -0.902% | Potency [17] | max response [14] -17.9% | max response [15] -7.26% | max response [16] 3.67% | outcome [19]

O=[N+]([O-])C(CO)(CO)CO
26.9%: max response [4]
inactive: Potency [1] | Potency [2] | Potency [5] | outcome [20] | Potency [7] | Potency [8] | max response [10] 4.16% | activation [11] 0.34% | activation [12] -1.19% | max response [13] -3.92% | Potency [17] | max response [14] -10% | max response [15] -13.7% | Potency [18] | max response [16] 0.128% | outcome [19]
-11.5%: max response [6]
-5.31%: max response [9]

C[N+](C)(C)CC(O)CCl (stereo not drawn)
inactive: Potency [1] | Potency [2] | Potency [3] | Potency [5] | outcome [20] | Potency [7] | Potency [8] | max response [10] 4% | activation [11] -1.69% | activation [12] 0.882% | max response [13] -0.685% | Potency [17] | max response [14] 0.797% | max response [15] -11.6% | Potency [18] | max response [16] 0.555% | outcome [19]
-3.49%: max response [6]
-3.33%: max response [9]
1.91%: max response [4]
